Reference: the supplement of paper PMC10849652
The full data set covers some 7,900 targets. This sample favours those with a hit. About 0.6% of all pairs of compound and target were hits.

Tests used:
Assay in all cases: log2 fold change, soluble protein after heating vs DMSO (PISA); higher = thermal stabilisation; K562 cells, 10 uM, 30 min; active = over 0.2 and 3.5 SD of the protein, either way, in both replicates (recomputed)
IRAK-1-4 Inhibitor I = compound: C1COCCN1CCN2C3=CC=CC=C3N=C2NC(=O)C4=CC(=CC=C4)[N+](=O)[O-] [IRAK-1-4 Inhibitor I]
How it was run: (§1)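 K562 cells at 2×10^6 cells/mL were given 10 μM compound for 30 min. Aliquots then went through 3 min of heating across 48°C-58°C, were pooled, and were extracted in PBS with 0.5% NP-40 at 4°C, and the supernatant after 21,000xg for 90 min was quantified by TMTpro 16plex LC-MS/MS with channel sums equalised. Thermal stability relative to control samples, from duplicates, is given as log2 fold change.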

[1] = compound: CC(=O)c1cnc2ccc(-c3cc(Cl)c(O)c(Cl)c3)nc2c1N[C@H]1CC[C@H](CN(C)C)CC1
How it was run: as §1

ralimetinib = compound: CC(C)(C)Cn1c(N)nc2ccc(-c3[nH]c(C(C)(C)C)nc3-c3ccc(F)cc3)nc21 [ralimetinib]
How it was run: as §1

[2] = compound: CC(C)(O)CC(=O)NCCn1ccc2ncnc(Nc3ccc(Oc4cccc(C(F)(F)F)c4)c(Cl)c3)c21
How it was run: as §1

[3] = compound: CC(C)C1=C2N=C(C=C(N2N=C1)NCC3=CC=CC=C3)NCCCCCCN
How it was run: as §1

[4] = compound: CC(C)C[C@@H](C=O)NC(=O)[C@H](CC(C)C)NC(=O)[C@H](CC(C)C)NC(=O)OCc1ccccc1
How it was run: as §1

pinometostat = compound: CC(C)N(C[C@H]1O[C@@H](n2cnc3c(N)ncnc32)[C@H](O)[C@@H]1O)[C@H]1C[C@@H](CCc2nc3cc(C(C)(C)C)ccc3[nH]2)C1 [pinometostat]
How it was run: as §1

[5] = compound: CC1=C(C(CC(=O)N1)C2=CC=C(C=C2)C(F)(F)F)C(=O)NC3=C(C=C4C(=C3)C=NN4)F
How it was run: as §1

[6] = compound: CC1=C(C2=C(C=C1)C(=O)C3=CC=CC=C3N2CCCN)C
How it was run: as §1

[7] = compound: CC1=C(C=C(C=C1)NC(=O)C2=CC(=CC=C2)C(C)(C)C#N)NC3=CC4=C(C=C3)N=CN(C4=O)C
How it was run: as §1

[8] = compound: CC1=C(C=C(C=C1)NC(=O)C2=CC(=CC=C2)N(C)C)NC(=O)C3=CC=C(C=C3)O
How it was run: as §1

[9] = compound: CC1=CC=C(C=C1)SC2=C3C=C(SC3=CN=C2)C(=O)N
How it was run: as §1

[10] = compound: CC1=NC(=CC=C1)C2=C(N=C(N2)C(C)(C)C)C3=CC4=NC=CN=C4C=C3
How it was run: as §1

Nexturastat A = compound: CCCCN(Cc1ccc(C(=O)NO)cc1)C(=O)Nc1ccccc1 [Nexturastat A]
How it was run: as §1

vemurafenib = compound: CCCS(=O)(=O)Nc1ccc(F)c(C(=O)c2c[nH]c3ncc(-c4ccc(Cl)cc4)cc23)c1F [vemurafenib]
How it was run: as §1

[11] = compound: CCCS(=O)(=O)Nc1ccc(F)c(C(=O)c2c[nH]c3ncc(Cl)cc23)c1F
How it was run: as §1

[12] = compound: CCCc1cc(C)[nH]c(=O)c1CNC(=O)c1cc(-c2ccnc(N3CCN(C)CC3)c2)cc2c1cnn2C(C)C
How it was run: as §1

givinostat = compound: CCN(CC)Cc1ccc2cc(COC(=O)Nc3ccc(C(=O)NO)cc3)ccc2c1 [givinostat]
How it was run: as §1

barasertib = compound: CCN(CCCOc1ccc2c(Nc3cc(CC(=O)Nc4cccc(F)c4)[nH]n3)ncnc2c1)CCOP(=O)(O)O [barasertib]
How it was run: as §1

ibrutinib = compound: C=CC(=O)N1CCC[C@@H](n2nc(-c3ccc(Oc4ccccc4)cc3)c3c(N)ncnc32)C1 [ibrutinib]
How it was run: as §1

Measured: log2 fold change

CLCN3 isoform 2 (UniProt P51790)
UniProt P51790, sequence (P51790 whole entry, looked up): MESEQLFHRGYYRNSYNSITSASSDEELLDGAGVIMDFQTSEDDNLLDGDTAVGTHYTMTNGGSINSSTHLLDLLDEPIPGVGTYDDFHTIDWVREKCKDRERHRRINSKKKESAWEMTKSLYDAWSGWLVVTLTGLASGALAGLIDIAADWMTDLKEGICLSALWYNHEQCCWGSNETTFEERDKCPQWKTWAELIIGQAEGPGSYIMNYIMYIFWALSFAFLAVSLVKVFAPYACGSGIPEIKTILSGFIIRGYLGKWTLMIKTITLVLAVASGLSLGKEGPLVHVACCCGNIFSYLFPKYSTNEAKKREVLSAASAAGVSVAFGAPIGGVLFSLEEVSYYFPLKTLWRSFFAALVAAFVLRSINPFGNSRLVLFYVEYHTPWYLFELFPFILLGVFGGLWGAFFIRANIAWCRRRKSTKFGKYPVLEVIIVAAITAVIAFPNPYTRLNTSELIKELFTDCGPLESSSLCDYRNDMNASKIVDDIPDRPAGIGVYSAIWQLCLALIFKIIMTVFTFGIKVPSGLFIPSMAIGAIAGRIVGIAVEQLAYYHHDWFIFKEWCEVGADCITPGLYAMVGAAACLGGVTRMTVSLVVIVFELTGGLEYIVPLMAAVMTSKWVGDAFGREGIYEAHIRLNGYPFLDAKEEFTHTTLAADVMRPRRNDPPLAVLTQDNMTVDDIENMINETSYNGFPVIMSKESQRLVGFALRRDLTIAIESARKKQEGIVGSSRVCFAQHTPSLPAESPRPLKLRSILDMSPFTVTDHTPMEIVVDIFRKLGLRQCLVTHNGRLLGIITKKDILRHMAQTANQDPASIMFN
inactive: IRAK-1-4 Inhibitor I 0.005 | [1] -0.008 | ralimetinib 0.026 | [2] -0.043 | [3] -0.049 | [4] -0.066 | pinometostat -0.043 | [5] -0.012 | [6] 0.051 | [7] -0.055 | [8] 0.002 | [9] 0.008 | [10] 0.061 | Nexturastat A -0.026 | vemurafenib 0 | [11] 0.03 | [12] -0.023 | givinostat 0.029 | barasertib -0.006

CLASP2 (UniProt O75122)
UniProt O75122, sequence (O75122 whole entry, looked up): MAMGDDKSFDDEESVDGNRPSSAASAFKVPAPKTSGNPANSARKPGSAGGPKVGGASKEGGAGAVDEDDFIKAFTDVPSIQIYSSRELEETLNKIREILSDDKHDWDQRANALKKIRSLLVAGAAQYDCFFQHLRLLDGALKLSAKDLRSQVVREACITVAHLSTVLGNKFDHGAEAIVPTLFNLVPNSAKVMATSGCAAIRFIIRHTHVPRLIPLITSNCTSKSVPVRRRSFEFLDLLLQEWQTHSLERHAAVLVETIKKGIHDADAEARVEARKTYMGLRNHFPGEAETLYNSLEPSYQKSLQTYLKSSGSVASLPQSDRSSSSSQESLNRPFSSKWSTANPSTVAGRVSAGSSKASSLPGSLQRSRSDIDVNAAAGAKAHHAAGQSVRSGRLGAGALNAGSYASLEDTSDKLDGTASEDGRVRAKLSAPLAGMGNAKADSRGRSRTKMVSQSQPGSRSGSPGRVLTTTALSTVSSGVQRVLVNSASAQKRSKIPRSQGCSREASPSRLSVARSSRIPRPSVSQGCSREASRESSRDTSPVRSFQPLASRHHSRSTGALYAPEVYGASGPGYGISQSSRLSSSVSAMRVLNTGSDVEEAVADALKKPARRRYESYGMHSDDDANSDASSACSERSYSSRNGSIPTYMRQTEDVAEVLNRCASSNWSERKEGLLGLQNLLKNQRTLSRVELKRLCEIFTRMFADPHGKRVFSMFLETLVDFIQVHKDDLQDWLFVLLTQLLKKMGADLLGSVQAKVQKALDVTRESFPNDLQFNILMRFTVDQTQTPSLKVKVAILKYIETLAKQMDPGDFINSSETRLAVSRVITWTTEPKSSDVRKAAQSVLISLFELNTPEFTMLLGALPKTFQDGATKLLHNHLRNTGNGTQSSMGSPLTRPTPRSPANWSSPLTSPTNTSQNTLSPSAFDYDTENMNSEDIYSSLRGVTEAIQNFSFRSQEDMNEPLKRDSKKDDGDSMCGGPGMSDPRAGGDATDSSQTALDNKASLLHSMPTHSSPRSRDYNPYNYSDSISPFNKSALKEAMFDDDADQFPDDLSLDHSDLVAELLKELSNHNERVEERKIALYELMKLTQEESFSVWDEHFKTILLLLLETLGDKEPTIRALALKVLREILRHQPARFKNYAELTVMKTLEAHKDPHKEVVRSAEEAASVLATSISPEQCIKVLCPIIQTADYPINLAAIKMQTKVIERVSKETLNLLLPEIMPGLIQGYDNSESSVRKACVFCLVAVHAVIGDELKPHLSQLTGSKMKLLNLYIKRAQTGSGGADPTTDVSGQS
inactive: IRAK-1-4 Inhibitor I 0.027 | [1] -0.852 | ralimetinib -0.067 | [3] 0.086 | [4] 0.161 | pinometostat 0.057 | [5] 0.116 | [8] -0.286 | [9] -0.103 | [10] 0.065 | [11] -0.068 | [12] -0.017 | givinostat 0.031 | barasertib 0.031

COMMD1 (UniProt Q8N668)
UniProt Q8N668, sequence (Q8N668 whole entry, looked up): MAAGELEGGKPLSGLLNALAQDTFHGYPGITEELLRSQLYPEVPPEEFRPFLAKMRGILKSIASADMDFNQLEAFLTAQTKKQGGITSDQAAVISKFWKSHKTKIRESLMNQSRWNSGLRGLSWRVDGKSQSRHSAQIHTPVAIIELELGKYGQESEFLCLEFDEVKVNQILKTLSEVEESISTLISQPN
inactive: IRAK-1-4 Inhibitor I -0.033 | ibrutinib -0.083 | ralimetinib 0.036 | [2] 0.06 | [3] -0.177 | [4] 0.19 | pinometostat 0.046 | [5] 0.027 | [6] 0.006 | [7] 0.037 | [8] -0.064 | [9] -0.048 | [10] 0.056 | Nexturastat A 0.011 | vemurafenib -0.038 | [11] 0.097 | [12] 0.056 | givinostat 0.122 | barasertib 0.057

C6orf120 (UniProt Q7Z4R8)
UniProt Q7Z4R8, sequence (Q7Z4R8 whole entry, looked up): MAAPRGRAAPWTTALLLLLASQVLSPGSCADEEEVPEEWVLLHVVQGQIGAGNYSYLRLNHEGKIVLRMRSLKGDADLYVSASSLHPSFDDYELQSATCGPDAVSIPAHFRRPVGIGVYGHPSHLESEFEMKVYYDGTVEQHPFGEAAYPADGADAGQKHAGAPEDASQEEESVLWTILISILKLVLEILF
inactive: IRAK-1-4 Inhibitor I 0.116 | ibrutinib -0.003 | ralimetinib 0.015 | [3] -0.19 | [4] -0.003 | pinometostat -0.023 | [5] 0.062 | [6] 0.002 | [7] -0.054 | [8] 0.045 | [9] 0.018 | [10] -0.094 | vemurafenib -0.035 | [11] 0.069 | givinostat -0.011 | barasertib 0.017

COX17 (UniProt Q14061)
UniProt Q14061, sequence (Q14061 whole entry, looked up): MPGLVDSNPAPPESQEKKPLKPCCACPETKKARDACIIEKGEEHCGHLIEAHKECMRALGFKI
inactive: IRAK-1-4 Inhibitor I -0.14 | [1] -0.052 | ralimetinib 0.41 | [2] -0.158 | [3] 0.019 | [4] -0.196 | pinometostat -0.014 | [5] 0.241 | [6] 0.086 | [7] -0.015 | [8] -0.358 | [10] 0.024 | Nexturastat A 0 | vemurafenib 0.029 | [12] 0.025 | givinostat 0.029

CASP9 (UniProt P55211)
UniProt P55211, sequence (P55211 whole entry, looked up): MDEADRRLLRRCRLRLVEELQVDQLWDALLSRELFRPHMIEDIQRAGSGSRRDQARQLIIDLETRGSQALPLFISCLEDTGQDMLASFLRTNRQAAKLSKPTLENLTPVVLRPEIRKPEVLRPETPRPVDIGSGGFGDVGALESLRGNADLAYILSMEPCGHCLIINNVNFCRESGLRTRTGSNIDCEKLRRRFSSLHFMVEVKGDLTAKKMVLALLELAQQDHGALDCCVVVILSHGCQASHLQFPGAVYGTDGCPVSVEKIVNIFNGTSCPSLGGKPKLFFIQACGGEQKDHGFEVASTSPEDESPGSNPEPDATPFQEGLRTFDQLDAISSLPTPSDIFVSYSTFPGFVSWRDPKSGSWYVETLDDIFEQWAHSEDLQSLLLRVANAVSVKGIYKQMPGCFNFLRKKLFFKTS
inactive: IRAK-1-4 Inhibitor I 0.03 | [1] -0.096 | ralimetinib 0.008 | [2] -0.043 | [4] 0.053 | pinometostat 0.03 | [5] -0.071 | [6] -0.206 | [7] 0.103 | [8] -0.091 | [9] 0.032 | [10] 0.021 | Nexturastat A 0.045 | vemurafenib 0.107 | [11] 0.111

CLPX (UniProt O76031)
UniProt O76031, sequence (O76031 whole entry, looked up): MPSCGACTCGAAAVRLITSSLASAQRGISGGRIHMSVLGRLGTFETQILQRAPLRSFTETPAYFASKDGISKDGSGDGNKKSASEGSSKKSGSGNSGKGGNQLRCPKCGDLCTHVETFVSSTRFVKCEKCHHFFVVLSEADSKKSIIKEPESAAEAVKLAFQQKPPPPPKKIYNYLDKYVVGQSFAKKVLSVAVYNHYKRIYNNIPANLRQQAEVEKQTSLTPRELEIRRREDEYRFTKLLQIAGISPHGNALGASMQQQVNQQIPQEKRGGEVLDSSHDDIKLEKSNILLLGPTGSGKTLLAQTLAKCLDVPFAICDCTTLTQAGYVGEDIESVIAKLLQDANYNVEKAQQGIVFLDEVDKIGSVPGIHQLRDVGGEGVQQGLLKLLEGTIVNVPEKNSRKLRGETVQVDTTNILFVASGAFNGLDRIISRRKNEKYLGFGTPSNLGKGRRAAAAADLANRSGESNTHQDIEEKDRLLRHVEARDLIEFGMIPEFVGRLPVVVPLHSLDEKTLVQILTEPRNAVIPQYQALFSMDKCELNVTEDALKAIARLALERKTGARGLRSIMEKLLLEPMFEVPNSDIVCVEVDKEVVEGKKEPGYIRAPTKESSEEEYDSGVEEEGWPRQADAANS
inactive: IRAK-1-4 Inhibitor I 0.002 | [1] 0.006 | ralimetinib -0.03 | [2] -0.02 | [3] 0.048 | [4] -0.055 | pinometostat -0.026 | [5] 0.004 | [6] 0.012 | [7] 0.022 | [8] -0.013 | [9] -0.008 | [10] 0.012 | Nexturastat A 0 | vemurafenib -0.011 | [11] -0.013 | [12] -0.002 | givinostat 0.02 | barasertib -0.013

CAV2 (UniProt P51636)
UniProt P51636, sequence (P51636 whole entry, looked up): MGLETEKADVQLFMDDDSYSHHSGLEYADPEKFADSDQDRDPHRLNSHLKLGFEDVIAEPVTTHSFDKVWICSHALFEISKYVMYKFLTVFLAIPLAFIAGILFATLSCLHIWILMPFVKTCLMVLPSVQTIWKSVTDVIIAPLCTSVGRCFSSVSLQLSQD
inactive: IRAK-1-4 Inhibitor I -0.165 | ibrutinib 0.105 | [1] 0.025 | [3] -0.073 | pinometostat 0.178 | [5] 0.028 | [6] 0.005 | [7] -0.164 | [9] -0.018 | [10] 0.078 | [11] 0.087 | [12] 0.001 | givinostat 0.137 | barasertib 0.175

CMTM3 (UniProt Q96MX0)
UniProt Q96MX0, sequence (Q96MX0 whole entry, looked up): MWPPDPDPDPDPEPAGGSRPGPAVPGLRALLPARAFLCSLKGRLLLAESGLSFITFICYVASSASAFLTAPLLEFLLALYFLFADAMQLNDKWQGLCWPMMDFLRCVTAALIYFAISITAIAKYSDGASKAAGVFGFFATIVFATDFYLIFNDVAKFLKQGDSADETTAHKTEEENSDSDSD
inactive: IRAK-1-4 Inhibitor I 0.021 | ibrutinib 0.014 | [1] 0.003 | [2] -0.108 | [3] 0.068 | pinometostat 0 | [5] 0.12 | [6] -0.062 | [7] 0.052 | [9] 0.117 | [10] -0.027 | Nexturastat A -0.119 | vemurafenib 0 | [11] 0.001 | [12] -0.024 | givinostat -0.016 | barasertib 0.098

COG2 (UniProt Q14746)
UniProt Q14746, sequence (Q14746 whole entry, looked up): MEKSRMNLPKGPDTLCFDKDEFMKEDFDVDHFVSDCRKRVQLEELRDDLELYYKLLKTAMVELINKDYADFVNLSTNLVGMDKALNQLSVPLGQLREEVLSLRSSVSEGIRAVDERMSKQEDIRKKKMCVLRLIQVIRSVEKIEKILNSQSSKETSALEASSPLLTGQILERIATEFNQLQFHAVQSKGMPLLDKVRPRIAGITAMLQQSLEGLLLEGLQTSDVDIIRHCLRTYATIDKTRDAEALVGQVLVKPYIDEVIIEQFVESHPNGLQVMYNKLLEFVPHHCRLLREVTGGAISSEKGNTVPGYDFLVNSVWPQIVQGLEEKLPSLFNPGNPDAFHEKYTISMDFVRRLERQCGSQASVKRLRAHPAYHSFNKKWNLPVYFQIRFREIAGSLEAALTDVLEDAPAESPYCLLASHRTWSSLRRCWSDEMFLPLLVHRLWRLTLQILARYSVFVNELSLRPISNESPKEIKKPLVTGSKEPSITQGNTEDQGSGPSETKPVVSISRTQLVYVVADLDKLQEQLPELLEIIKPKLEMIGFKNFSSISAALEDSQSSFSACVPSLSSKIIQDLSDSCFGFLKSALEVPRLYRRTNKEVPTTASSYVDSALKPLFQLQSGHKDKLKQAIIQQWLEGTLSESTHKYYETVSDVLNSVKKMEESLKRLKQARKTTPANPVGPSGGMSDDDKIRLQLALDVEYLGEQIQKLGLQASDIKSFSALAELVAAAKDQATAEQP
inactive: IRAK-1-4 Inhibitor I -0.232 | [1] -0.042 | ralimetinib 0.099 | [2] -0.317 | [3] -0.009 | [4] 0.18 | pinometostat -0.043 | [5] 0.132 | [6] -0.108 | [7] -0.064 | [8] 0 | [10] 0.096 | Nexturastat A 0.432 | [12] -0.59 | givinostat 0.048
